Screening data from PubChem BioAssay.
A selection: hits, their analogues and other compounds. The true share with any hit is near 2.4%.
cardiac RTF act: cardiac RTF calcium sensitivity activators, primary screen, biochemical, IANBD-TnC fluorescence, EC20 calcium; actives 0.24% (n = 340,000); IANBD-labeled TnC RTF fluorescence at EC20 calcium; 0% EC20 calcium, 100% full calcium; Troponin I, cardiac muscle (Homo sapiens) + Troponin T, cardiac muscle (Homo sapiens) + …; activation, % at 7.2 µM;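 active means activation above the mean over all tested compounds plus 3 SD, cut at about 30% in these data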;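 further: rise in fluorescence read as greater calcium sensitivity of cardiac thin filaments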
CRFBP-R2 block: antagonists of CRF-BP/CRF-R2 complex, primary screen, cell-based, HEK293, calcium dye fluorescence, uHTS | CRF-induced calcium fluorescence | inhibition, % at 11.8 µM | actives 0.59% (n = 350,000) | AID 588475, 2011;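 active means inhibition of the ligand-induced calcium signal above about 50% at the single tested concentration, limit read from the data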
ANO1 block: TMEM16A chloride channel inhibitors, primary screen, cell-based, HTS. Anoctamin-1 (Mus musculus), Q8BHY3. HEK293 TMEM16A/YFP iodide influx fluorescence, ionomycin. normalized B-score (activity score, 25-100; higher = stronger inhibition) at 10 µM. actives 1.2% (n = 310,000);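 active means ratio plate-corrected score three or more library SD toward inhibition, starting fluorescence score within five deviations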;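 further: score derived from kinetic fluorescence span divided by baseline fluorescence per well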
Cardiac RTF inh: cardiac RTF calcium sensitivity inhibitors, primary screen, biochemical, IANBD-TnC fluorescence, EC70 calcium; IANBD-labeled cardiac RTF, Ca2+ fluorescence; inhibition, % at 7.15 µM; actives 0.12% (n = 340,000); Troponin I, cardiac muscle (Homo sapiens) + Troponin T, cardiac muscle (Homo sapiens) + …;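 active means inhibition above the mean inhibition of all tested compounds plus 3 SD, cut at about 17% in these data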;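 further: assay run at fixed EC70 calcium of 1.6 mM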
TMEM16A act: TMEM16A chloride channel activators or potentiators, primary screen, cell-based, HTS; HEK293 TMEM16A/YFP-H148Q/I152L, iodide quench fluorescence; active compounds read low; B-score at 10 µM; actives 0.3% (n = 340,000); AID 623877, 2012;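 active means fluorescence-ratio B-score plate-corrected deviation score at least 3 library SD below zero, with starting fluorescence score within 5 deviations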;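 further: channel opened by trigger with iodide after compound preincubation; score built on the fluorescence ratio of max minus min over baseline; more negative score means more quench and so TMEM16A activation or potentiation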
CRFR2-BP ag: agonists of CRF-BP/CRF-R2 complex, primary screen, cell-based, HEK293, calcium dye fluorescence, uHTS; calcium dye fluorescence (FLIPR); percent of saturating CRF peptide response; activation, % at 13.2 µM; actives 0.46% (n = 350,000); CRF-binding protein / CRF receptor 2 complex (human);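 active means activation of at least 50%, plus an integration ratio under a set limit after plate pattern correction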;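 further: plate controls were neutral control wells without compound for no effect and CRF at EC100 for full effect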
TMEM16A reconf: TMEM16A chloride channel inhibitors, confirmation, cell-based, re-confirmation. shares compounds with ANO1 block. HEK293 TMEM16A/YFP-H148Q, iodide quench fluorescence; ionomycin added to raise cell calcium. inhibition, % at 10 µM. actives 39% (n = 2,300);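 active means mean duplicate percent inhibition, scaled so buffer wells are 0 and the reference blocker 100, over three buffer SD above buffer mean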
TMEM16A Ca cntr: calcium mobilization in TMEM16A/YFP HEK293 cells, confirmation, counter-screen for TMEM16A inhibitor project; Fluo4 calcium mobilization; calcium response (% of ionomycin), % at 10 µM; actives 2% (n = 2,300); shares compounds with ANO1 block;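 active means duplicate-averaged calcium signal over 20% of the ionomycin maximum, relative to buffer baseline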;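 further: each well's signal is peak minus trough fluorescence divided by its pre-addition baseline; 0% = buffer wells and 100% = ionomycin wells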
Parental YFP cnt: iodide YFP quench changes in parental YFP-HEK293, counter-screen for TMEM16A inhibitor project, cell-based; shares compounds with ANO1 block; ionomycin; YFP ratio F(max-min)/F0 at 10 µM; 2,300 tested, under 10 active; AID 652233, 2013;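 active means yellow fluorescent protein signal ratio exceeding the buffer control mean by over 5 SD of those controls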;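 further: ratio is mean of duplicate wells from kinetic YFP trace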
ClC-1 rat inh: ClC-1 chloride channel inhibition, selectivity assay for TMEM16A inhibitor project, cell-based, voltage-dependent ClC-1; shares compounds with ANO1 block; CHO ClC-1-YFP, iodide influx fluorescence quench; iodide control reads 0, buffer control 100; ratio percent, % at 10 µM; 2,300 tested, under 10 active;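 active means duplicate-mean ratio percent above the mean of iodide-only control wells, which defines zero, plus 5 of their SD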;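 further: higher percent means stronger block of ClC-1 iodide influx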
The depositor's hits bear a star; i = inactive; / = no result shown.

SMILES	cardiac RTF act	CRFBP-R2 block	ANO1 block	Cardiac RTF inh	TMEM16A act	CRFR2-BP ag	TMEM16A reconf	TMEM16A Ca cntr	Parental YFP cnt	ClC-1 rat inh
CC(C)C(c1nnnn1C1CCCCC1)N1CCN(c2ncccn2)CC1 (configuration not stated)	-7	5	100*	5	i	0	i	i	-1.2	-14
Cn1c(N)c(C(=O)COC(=O)COc2ccc(C#N)cc2)c(=O)n(C)c1=O	2	2	i	6	i	2	/	/	/	/
Cc1cc(C)n(CC(=O)c2ccccc2)c(=O)c1C#N	6	-1	100*	-35	i	-1	i	i	-0.9	-8
COc1cc(C(=O)OCC(=O)N(C)C)cc(NC(=O)c2ccco2)c1OC	5	21	100*	-6	i	-1	i	i	-0.98	-8
CCOC(=O)c1ccc(NC(=O)CSc2nc(SC)ns2)cc1	-3	6	100*	-6	i	-2	26%*	i	-1.1	-18
COc1ccc(-n2c(O)c(C=Nc3ccccc3)c3ccccc3c2=O)cc1	-2	-6	i	-5	i	4	/	/	/	/
O=c1cc(-c2ccccc2Cl)oc2c(NS(=O)(=O)c3ccccc3C(F)(F)F)ccc(O)c12	7	-1	i	-12	i	-1	/	/	/	/
CCOC(=O)Cc1csc(NC(=O)c2ccc(Br)cc2)n1	0	-13	i	-4	i	1	/	/	/	/
O=C(CN(Cc1ccco1)C(=O)c1cc(=O)[nH]c2ccccc12)Nc1ccccc1Br	0	-43	100*	-2	i	2	i	i	-1.1	-2
COc1ccc(N=Cc2c(OC)ccc3ccccc23)cc1	6	-2	i	-10	i	-1	/	/	/	/
CN(C)c1ccc2c(O)cc(=O)n(C)c2c1	0	13	100*	-4	i	-1	i	i	-1.1	-6
COC(=O)c1ccc(-n2c(C)cc(C(=O)CSc3ccc(NC(C)=O)cc3)c2C)cc1	-4	-14	25*	3	i	2	24%*	i	-1.1	-4
CCOc1cc(/C=C2/C(=O)N(c3ccccc3)N=C2C)ccc1OC(=O)c1cccs1	0	-40	25*	-1	i	5	i	i	-1.1	-10
CC(=O)c1cccc(NC(=O)COC(=O)c2ccc3c(c2)OCO3)c1	-6	-12	/	4	i	-1	/	/	/	/
CCc1nnc(NC(=O)C2Cc3ccccc3CN2S(=O)(=O)c2c(C)c(C)cc(C)c2C)s1 (configuration not stated)	1	-33	25*	-1	i	0	i	i	-1	6
Cc1cccc2sc(NC(=O)CN(C)S(=O)(=O)c3ccc(Br)s3)nc12	4	-14	100*	-2	i	1	i	i	-1	-6
C=CCOc1c(CNc2cccc(C(=O)O)c2)cccc1OC	-1	-9	i	-9	i	-1	/	/	/	/
O=C(Cc1cccs1)Nc1ccc(F)cc1	4	6	i	-9	i	-3	/	/	/	/
CCCN(CCC)CCN1C(=O)C2C(C(=O)Nc3cccc(SC)c3)C3C=CC2(O3)C1C(=O)NC1CCCCC1 (configuration not stated)	-4	-17	100*	-2	i	-1	i	i	-1.1	-1
O=C(NCCSc1ccc(Br)cc1)c1ccc2nc[nH]c2c1	-3	3	i	4	i	-2	/	/	/	/
O=C(Nc1ccc(N2CCN(c3ncccc3C(F)(F)F)CC2)nc1)c1cccs1	0	-12	25*	-3	i	0	31%*	i	-1.2	-4
O=C(O)c1c(NC(=O)c2cccc3ccccc23)sc2c1CCC2	1	23	100*	2	i	0	24%*	i	-1	-14
CCOC(=O)c1c(-c2ccc(-c3ccccc3)cc2)csc1NC(=O)C1C2CCC(O2)C1C(=O)O (configuration not stated)	2	10	100*	6	i	1	70%*	i	-1.1	-91
COCCN(C(=S)Nc1c(C)cccc1C)C(C)c1ccco1 (configuration not stated)	3	3	i	-7	i	0	/	/	/	/
COc1ccc(S(=O)(=O)N(C)C[C@H]2Oc3ccc(NC(=O)c4ccncc4)cc3C(=O)N([C@H](C)CO)C[C@@H]2C)cc1	-5	5	/	-7	/	4	/	/	/	/
SMILES	cardiac RTF act	CRFBP-R2 block	ANO1 block	Cardiac RTF inh	TMEM16A act	CRFR2-BP ag	TMEM16A reconf	TMEM16A Ca cntr	Parental YFP cnt	ClC-1 rat inh
O=C1C=C(O)CC(c2ccc(Cl)cc2)C1 (configuration not stated)	10	-1	i	-5	i	0	/	/	/	/
Clc1ccc(NC2=NCCC2)cc1Cl	1	-3	i	2	i	1	i	i	-1.2	-8
CCNC(=S)Nc1ccc2c(c1)oc1ccccc12	-5	-10	i	-5	i	-1	/	/	/	/
CCCC(=O)OCC(=O)NCc1ccc(Cl)cc1	2	-1	i	-9	i	0	/	/	/	/
COc1ccccc1N1CCN(C(=O)CSc2nnc3n2C(C)(C)Cc2ccccc2-3)CC1	-4	6	25*	-9	i	-1	i	i	-1.1	-4
COc1ccccc1CCNC(=O)C(=O)NCC1OCCN1S(=O)(=O)c1ccc(C)cc1 (configuration not stated)	0	22	i	-6	i	-2	/	/	/	/
